Assays:
Assay in all cases: PBM binding z-score (relative to random genomic background probes); higher = stronger binding; sequences stand for … in GC…GCGATTGACAGCGTAGAATGAAGG
[1] = system: RARb homodimer (NR concentration 270 nM)
Method in brief: (§1)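 Binding z-scores were set against random background probes. The data came from custom Agilent 4×180K protein-binding microarrays carrying double-stranded probes with 34-nt variable regions, incubated 1 h with ligand-free nuclear receptor dimers. Partner-specific antibodies detected binding, and scanned fluorescence was regression-normalized.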

[2] = system: RARg:RXRa (NR concentration 270 nM, RXRa partner concentration 90 nM)
Method in brief: as §1

[3] = system: RARg homodimer (NR concentration 270 nM)
Method in brief: as §1

[4] = system: RXRa DBDmut IVT, anti-RXR (DBD mutation: RXRa K156A/R161A, NR concentration 90 nM)
Method in brief: as §1

[5] = system: RXRa homodimer (NR concentration 180 nM)
Method in brief: as §1

[6] = system: THRa:RXRa (NR concentration 90 nM, RXRa partner concentration 90 nM)
Method in brief: as §1

[7] = system: THRa homodimer (NR concentration 90 nM)
Method in brief: as §1

[8] = system: VDR:RXRa (NR concentration 270 nM, RXRa partner concentration 90 nM)
Method in brief: as §1

[9] = system: VDR homodimer (NR concentration 270 nM)
Method in brief: as §1

| Sequence | PBM binding z-score [1] | PBM binding z-score [2] | PBM binding z-score [3] | PBM binding z-score [4] | PBM binding z-score [5] | PBM binding z-score [6] | PBM binding z-score [7] | PBM binding z-score [8] | PBM binding z-score [9] |
| --- | --- | --- | --- | --- | --- | --- | --- | --- | --- |
| CCTTACGGGTCAAGAGGTTATAGCACGACGAGCG | 3.87 | 6.11 | 4.75 | 0.748 | 6.11 | 2.92 | 0.0618 | 4.09 | 1.17 |
| CTCGAAAGGTCGGTTGAGGTGAGTATCCGGATAA | 2.38 | 2.82 | 2.94 | 0.858 | 2.31 | 5.01 | 1.34 | 2.13 | 0.136 |
| CTACCAGGGTGAACAAGGTCGTTGATTACTATTC | 1.69 | 1.59 | 0.976 | 0.927 | 1.85 | 3.28 | 1.27 | 6.27 | 2.42 |
| ATACCAAGGTGATCGTGAGGTCGATGATACTAAC | 1.82 | 2.16 | 1.22 | 0.391 | 1.36 | 3.09 | 1.95 | 1.9 | 1.21 |
| CTCGAAAGGTAGTGCTCAGGTGAGTATACCAAAC | -0.0122 | -0.12 | 0.0951 | -0.0232 | -0.198 | 1.61 | 0.482 | -0.361 | -0.438 |
| CCTACTGGGCCAAAAGGGTCATTGATGCCGATAA | 3.22 | 3.29 | 2.71 | 0.103 | 3.26 | 2.17 | -0.01 | 4.44 | 2.72 |
| ATCTCTATGTAAAGATAGTTCAGTGAATGCAAAT | 0.692 | 0.486 | 0.571 | 0.0227 | 0.467 | 0.271 | -0.195 | 0.557 | 0.366 |
| AGAACGAGGGCACGCTGAGTTAATAGCAGAGTAG | 0.988 | 2.08 | 2.41 | 1.8 | 1.44 | 2.05 | 0.0156 | 1.69 | 1.08 |
| TCATATCGGTAATACAGGTGAAAGTCGGCATCTA | 0.531 | 0.354 | 0.441 | 1.09 | 0.783 | 0.59 | 0.42 | 0.66 | 0.435 |
| CAAACTAGGTTAAGAGGTCAAAGTCCGCTTCCCG | 4.7 | 5.88 | 5.15 | 2.2 | 6.79 | 3.89 | 1.83 | 5.21 | 4.48 |
| TCGAGTAAGTTAGGGGCATTCAGAATGGCGTCGA | 0.241 | 0.189 | -0.154 | 0.53 | 0.495 | 1.08 | -0.16 | 0.425 | 0.751 |
| TCGAGTAGGTTAGGCGCATTCAGAATGGCGTCGA | -0.314 | -0.45 | -0.527 | -0.0106 | -0.118 | -0.415 | -0.996 | -0.563 | -0.809 |
| GTACCAAGGTGAATAGGTCGATGATGAGTAGGCG | 1.77 | 2.49 | 1.57 | -0.426 | 1.86 | 1.52 | 0.425 | 0.674 | 0.182 |
| GCGACGGGGGCATCAGCAGGTTACCATAACTTAA | 2.43 | 5.01 | 2.7 | 3.03 | 3.26 | 3.25 | 1.61 | 3.67 | 1.88 |
| AGATCGAGGGCACGCTGAGTTGATAGCAGAGTAG | 0.796 | 1.71 | 1.86 | 1.57 | 0.933 | 1.63 | -0.107 | 1.85 | 1.65 |
| CTACCAAGGGGAACAAGGTCGTTGATTACTATTC | 1.09 | 0.406 | 0.334 | 0.885 | 0.759 | 1.76 | 1 | 3.86 | 2 |
| ACCCGGAGGACAAAGGTCAGAGCTACGCCAGTGA | 4.67 | 6.15 | 5.22 | 0.737 | 4.97 | 3.4 | 0.681 | 3.2 | 1.24 |
| CCTACTCGGCCATCAGGTCATTGATATCAACGTT | 3.21 | 2.43 | 2.51 | 1.21 | 1.33 | 3.16 | 3.66 | 2.37 | 2.42 |
| TAGCCTAGGTCATGGGGGCCAGTATAGTGTCGGC | 3.76 | 4.91 | 4.98 | 0.677 | 3.54 | 3.64 | 2.29 | 5.43 | 1.94 |
| ACGAGCAGGCCAAGTTTGGGTCACTCAAACAAAG | 2.28 | 2.29 | 1.45 | -0.315 | 0.708 | 2.59 | 1.04 | 0.614 | 0.234 |
| GCTGCTTGGTCAGGTTGGTCAGCTAACGGGTACG | 0.727 | -0.088 | 0.0673 | 0.0173 | -0.438 | -0.199 | 0.0955 | -0.35 | 0.00601 |
| ATCTCTAGGTGACCAAGTTCAGTGAATGCCGAAC | 1.77 | 1.24 | 1.38 | 0.521 | 0.867 | 1.5 | 0.429 | 4.77 | 2.22 |
| TCGAGTAGGTTAGTCGGGGAATTCAGCCAACATA | 0.122 | -0.408 | -0.41 | 0.0963 | -0.255 | 0.163 | -0.3 | -0.318 | -0.495 |
| ATATGTAGGTTATTGGGTCATTCAGTTTGCGCAT | 3.06 | 3.09 | 2.45 | 1.61 | 2.89 | 2.85 | 2.41 | 4.55 | 3.17 |
| TCGAGTAGGTTACCAATGCGGCATTCAGCTTTCT | -0.23 | 0.0889 | 0.12 | 0.365 | 0.498 | -0.131 | -0.859 | -0.196 | -0.937 |
| ACTAGTTGGTCAGCTCAGGTCACACACAATTCGG | 3.56 | 2.3 | 2.88 | 0.763 | 1.93 | 4.66 | 4.32 | 2.23 | 1.46 |

| Sequence | PBM binding z-score [1] | PBM binding z-score [2] | PBM binding z-score [3] | PBM binding z-score [4] | PBM binding z-score [5] | PBM binding z-score [6] | PBM binding z-score [7] | PBM binding z-score [8] | PBM binding z-score [9] |
| --- | --- | --- | --- | --- | --- | --- | --- | --- | --- |
| CCGACTGGGGTATAAGGTTACCATAAGCCAGCCC | 0.893 | 0.542 | 0.421 | -0.174 | 1.11 | 2.02 | 1.21 | 0.219 | -0.0356 |
| CCTTACGGATCACTCCAGGTTATAGCATCGGAGT | 0.563 | 0.297 | 0.583 | 0.552 | 0.224 | 3.06 | 0.842 | 0.59 | 0.677 |
| CCTTACGGGTCACTGACAGGTTTTAGCATTTGGA | 3.06 | 4.89 | 4.41 | 1.81 | 4.92 | 2.53 | 0.0377 | 3.31 | 1.01 |
| CCTACAGGGCCATTCAGAGGTCATTGATCATATG | 4.27 | 5.34 | 3.29 | 1.85 | 3.85 | 3.38 | 1.34 | 4.57 | 4.16 |
| TCTTGTAGATCAACAGGAGGTTAAGAGAGATCGA | 0.58 | 1.1 | 0.453 | 0.0129 | 0.887 | 1.01 | -0.746 | 0.733 | -0.539 |
| CGTCCAAGGTCAGCAGGTTAGTGAAAGCGACGTG | 4 | 5.37 | 6.05 | 2.64 | 4.17 | 3.57 | 2.06 | 4.07 | 1.76 |
| CAAACTAGGTCAAGGTCAGAGTCGGTTTGTGCCA | 4.8 | 5.32 | 6.42 | 2.33 | 4.6 | 4.29 | 3.28 | 3.93 | 2.79 |
| CGAACGAGGGCTTGAGTTGATAGCAAATGCCGAT | -0.757 | -0.238 | -0.288 | 0.344 | -0.152 | -0.359 | -0.618 | -0.282 | -0.163 |
| TCGAGTAAGTTACCAATGGGGCATTCAGCTTTCT | -0.474 | -0.261 | -0.771 | 0.494 | -0.0395 | -0.445 | -0.524 | 0.0279 | -0.319 |
| CAACCTAGGTCAAGAGGTCAAAGTCCGCTTCCCG | 5.47 | 8.21 | 7.78 | 3.12 | 8.82 | 4.18 | 2.41 | 6.21 | 4.38 |
| ATATGTAGGTTAAGGGTCCTTCAGGTTGGTTCGC | 1.37 | 1.03 | 1.09 | 0.575 | 1.59 | 1.15 | 0.749 | 1.67 | 1.01 |
| GCTTGTAGATGAAGGTTAAGAAAGACTAAGCTAA | 0.181 | 0.18 | 0.177 | -0.235 | 0.368 | 0.351 | -0.694 | -0.396 | -0.443 |
| ATCTCTAGGTATCCAAGTTCAGTGAATGCCGAAC | 1.46 | 0.373 | 0.76 | 0.842 | 0.354 | 0.837 | 0.736 | 2.38 | 2.5 |
| CATACAGGGTCAGCTTGGCCAGAGTAGGGACGGC | 3.06 | 4.12 | 4.29 | 1.58 | 4.13 | 2.85 | 0.515 | 2.81 | 0.849 |
| GGTAGTTGGTCAGTAAAAGGTCACACACCGGTCG | 5.4 | 5.49 | 4.84 | -0.0829 | 5.45 | 3.72 | 2.3 | 4.11 | 2.2 |
| AGTCAAAGTTCACTAGGTAACGGAAGATTCAGCT | 3.81 | 5.03 | 5.67 | 4.26 | 3.89 | 2.04 | 0.215 | 3.97 | 3.71 |
| ATATGTAGGTTACATCCTGGTCATTCAGGCTATG | 1.25 | 1.72 | 1.3 | 0.78 | 1.35 | 1.26 | 0.551 | 0.956 | 0.582 |
| CCTAGGAGGCCAGGGTCACTCAAGCATTTCGCTT | 2.95 | 2.9 | 2.55 | -0.274 | 3.08 | 2.8 | 0.866 | 2.44 | 1.02 |
| ACTCAAAGTTCATCTAGGTAACGTAAGATATGCT | 4.25 | 5.51 | 6.3 | 4.87 | 4.62 | 3.37 | 0.619 | 4.98 | 5.89 |
| ATATGTAGGTTACTTCCGGGTCATTCAGGCTATG | 3.02 | 3.9 | 2.02 | 1.23 | 3.02 | 3.91 | 2.57 | 3.93 | 2.58 |
| AGAATGAGGTTACCAAAGATCAGGTAAACGCTTG | 0.973 | 2.09 | 1.47 | 0.793 | 2.75 | 2.98 | 1.22 | 1.44 | 0.168 |
| CTCGAAAGCTCGTGCTCAGGTGAGTATACCAAAC | -0.48 | -0.629 | -0.592 | -0.295 | -0.748 | 0.472 | 0.274 | -0.8 | -0.591 |
| GCTCGGAGGACAAGGTCAGTGCTTTGTCCGTAGA | 3.23 | 2.82 | 3.65 | 0.477 | 1.29 | 2.77 | 1.49 | 1.19 | 0.406 |
| ATCGAAAGGTCGAAGAGGTGAGTATACACCGTTT | 2.74 | 4.11 | 4.08 | 0.936 | 4.41 | 2.73 | -0.077 | 4.47 | 0.745 |
| AGAATGAGGTTATACGTAGCTCAGGGAAGAAAGT | 0.301 | 1.29 | 0.944 | 1.7 | 1.86 | 1.81 | 0.226 | 1.2 | 0.643 |
| CCGACTGGGGCAGAAAGGTGACCATACCATCCGG | 1.8 | 0.634 | 0.776 | -0.975 | 0.533 | 0.282 | -0.472 | -0.31 | -0.595 |
